Laboratory results taken from PubChem BioAssay (NCI).
Several values for one entry are separate records, joined by “and”; a condition that tells them apart may be missing. Identical values can stand only once. Compounds without any hit were thinned out: in the full panel of roughly 79,000, 15% have a hit. Some structures have more than one record in an assay (separate samples or runs), and their calls can disagree. Activity calls are given as the source filed them. Rule as the data show it: active = growth inhibition above about 70%; inactive = the rest.

Tests used:
[1] = NCI Yeast Anticancer Drug Screen. Data for the rad50 strain (AID 155);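 also: 0% = growth of vehicle-only cultures of the same strain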; conditions: S. cerevisiae rad50 strain growth inhibition, stronger effect = higher value
Summary of the method: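 Readout: growth inhibition relative to vehicle-treated cultures. Compound exposure was carried out in a genetically defined yeast strain deficient in DNA damage repair.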

[2] = NCI Yeast Anticancer Drug Screen. Data for the mec2-1 strain (AID 157); conditions: S. cerevisiae mec2-1 strain, stronger effect = higher value
Summary of the method: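 Using mec2-1 yeast: add compound, measure growth, express inhibition versus vehicle-treated cultures.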

[3] = NCI Yeast Anticancer Drug Screen. Data for the sgs1 mgt1 strain (AID 161);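 also: 0% = growth of cultures given vehicle only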; conditions: S. cerevisiae sgs1 mgt1 strain, stronger effect = higher value
Summary of the method: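 Growth of a repair-deficient yeast mutant was monitored after compound treatment and expressed as inhibition relative to vehicle-treated cultures.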

[4] = NCI Yeast Anticancer Drug Screen. Data for the cln2 rad14 strain (AID 165);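 also: 0% = growth equal to vehicle treated cultures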; conditions: S. cerevisiae cln2 rad14 strain, stronger effect = higher value
Summary of the method: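 Yeast strain cln2 rad14, bearing defects in cell cycle control and DNA repair, serves as the test system; values reflect growth inhibition compared with vehicle.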

[5] = NCI Yeast Anticancer Drug Screen. Data for the bub3 strain (AID 167); conditions: S. cerevisiae bub3 mutant strain, stronger effect = higher value
Summary of the method: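 Readout: yeast growth inhibition, expressed relative to vehicle-only wells. The test organism is a mutant strain from a panel with lesions in DNA repair or checkpoint genes.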

[6] = NCI Yeast Anticancer Drug Screen. Data for the mlh1 rad18 strain (AID 175); conditions: S. cerevisiae mlh1 rad18 strain growth inhibition, stronger effect = higher value
Summary of the method: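 Steps: expose repair-defective yeast to compound; measure growth; express inhibition against vehicle-treated controls.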

[7] = at 5.0 µM (retest, dose inferred, filed as 0.5)
[8] = at 50.0 µM (retest, dose inferred, filed as 5.0)

Row | Structure (SMILES) | growth inhibition [1, 7] | growth inhibition [1, 8] | growth inhibition ([1]; at 50.0 µM) | growth inhibition [2, 7] | growth inhibition [2, 8] | growth inhibition ([2]; at 50.0 µM) | growth inhibition [3, 7] | growth inhibition [3, 8] | growth inhibition ([3]; at 50.0 µM) | growth inhibition [4, 7] | growth inhibition [4, 8] | growth inhibition ([4]; at 50.0 µM) | growth inhibition [5, 7] | growth inhibition [5, 8] | growth inhibition ([5]; at 50.0 µM) | growth inhibition [6, 7] | growth inhibition [6, 8] | growth inhibition ([6]; at 50.0 µM)
1 | Clc1c(Cl)c(Cl)c([S][Pb]([c]2ccccc2)([c]2ccccc2)[c]2ccccc2)c(Cl)c1Cl | 91% (active) | 85% (active) | 98.5% (active) | 96% (active) | 92% (active) | 98.4% (active) | 94% (active) | 42% (inactive) | 98.8% (active) | 84% (active) | 89% (active) | 97.7% (active) | 92% (active) | 96% (active) | 98.5% (active) | 92% (active) | 92% (active) | 98.3% (active)
2 | Cn1c2cccc(=O)c-2nc2ccccc21 | -14% (inactive) | 85% (active) | 82.5% (active) | 6% (inactive) | 62% (inactive) | 52.2% (inactive) | 1% (inactive) | 49% (inactive) | 21.3% (inactive) | -22% (inactive) | 34% (inactive) | -2.9% (inactive) | -12% (inactive) | 56% (inactive) | 41.9% (inactive) | 9% (inactive) | 77% (active) | 60% (inactive)
3 | Oc1cc[c]([Hg][Cl])cc1 | 99% (active) | 99% (active) | 99.5% (active) and 100% (active) | 100% (active) | 100% (active) | 99.5% (active) and 99.7% (active) | 100% (active) | 99% (active) and 100% (active) | 99.1% (active) and 100% (active) | 99% (active) | 99% (active) | 98.2% (active) and 99.5% (active) | 99% (active) and 100% (active) | 99% (active) and 100% (active) | 99.6% (active) and 99.7% (active) | 99% (active) | 99% (active) | 99.2% (active) and 99.3% (active)
4 | O=C(CI)c1ccc[nH]1 | 65% (inactive) | 99% (active) | 99.3% (active) | 79% (active) | 99% (active) | 99.3% (active) | 74% (active) | 99% (active) | 99.5% (active) | 96% (active) | 99% (active) | 99.2% (active) | 97% (active) | 97% (active) | 99.4% (active) | 74% (active) | 97% (active) | 99.3% (active)
5 | COc1c(Br)cc(/C=C(/C)[N+](=O)[O-])cc1Br | 23% (inactive) | 66% (inactive) | 91.3% (active) | 12% (inactive) | 57% (inactive) | 92.5% (active) | 43% (inactive) | 74% (active) | 31.8% (inactive) | 29% (inactive) | 61% (inactive) | 71.2% (active) | 46% (inactive) | 79% (active) | 91.8% (active) | 13% (inactive) | 59% (inactive) | 82.3% (active)
6 | CCC(C)(C)c1ccc(OP(=S)(S)Oc2ccc(C(C)(C)CC)cc2)cc1 | -1% (inactive) | 92% (active) | 88.5% (active) | 3% (inactive) | 96% (active) | 68.7% (inactive) | -7% (inactive) | 95% (active) | 94.9% (active) | 4% (inactive) | 90% (active) | 90.7% (active) | -1% (inactive) | 94% (active) | 31.5% (inactive) | -4% (inactive) | 95% (active) | 90.5% (active)
7 | COc1ccc(-c2c(C)c(C(=O)O)nc(-c3ccc4c(O)c(OC)c5c(c4n3)=NC(C)(C)N=5)c2N)c(O)c1OC | 76% (active) | 92% (active) | 75.1% (active) | 20% (inactive) | 68% (inactive) | 33% (inactive) | 39% (inactive) | 60% (inactive) | 41.4% (inactive) | 16% (inactive) | 76% (active) | 47% (inactive) | -1% (inactive) | 7% (inactive) | 19.9% (inactive) | 59% (inactive) | 87% (active) | 61.5% (inactive)
8 | CN(C)CC1CC2C3CC=C4CC(O)CCC4(C)C3CCC2(C)C1=O (configuration not stated) | -9% (inactive) | 78% (active) | 88% (active) | -1% (inactive) | 85% (active) | 37.4% (inactive) | -5% (inactive) | 86% (active) | 92.2% (active) | 4% (inactive) | 64% (inactive) | 29.1% (inactive) | -23% (inactive) | 90% (active) | 79% (active) | -12% (inactive) | 91% (active) | 92.5% (active)
9 | O=C(O)CCCC1CCCCC1 | 0% (inactive) | 39% (inactive) | 55.1% (inactive) and 57% (inactive) | -2% (inactive) | 21% (inactive) | 37.4% (inactive) and 12.7% (inactive) | 4% (inactive) | 43% (inactive) | 43% (inactive) and 44.3% (inactive) | 4% (inactive) | 27% (inactive) | 38.4% (inactive) and 46.7% (inactive) | -1% (inactive) | 52% (inactive) | 30.5% (inactive) and 62.9% (inactive) | 2% (inactive) | 51% (inactive) | 8.95% (inactive) and 79.8% (active)
